# From PubChem BioAssay AID1159580 (chemical genetic matrix, 2015)
# In all, about 5,500 compounds went through this assay and about 2,000 (36%) were called active. Not shown: some 18% with an inconclusive outcome. The list shows a part of the results. Unmarked numbers belong to inactive results. Rule as the data show it: active = normalized growth mostly below about 0.91 (no sharp cut-off); inconclusive = no clear call, values can overlap the other calls; inactive = mostly above about 0.92.
# Experiment: chemical genetic growth profiling, strain panel (AID 1159580);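 also: tested at 20 µM; growth read once vehicle control cultures reached saturation at 30 °C; 1 = growth at the plate median or of vehicle wells; lower values mean less growth of the strain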
# Settings: S. cerevisiae deletion strains, growth OD
compound,measurement,setting,value
CCCCCCCCCCCC1=C(O)C(=O)C=C(O)C1=O,normalized growth,"locus YAL013W, strain DEP1, active compounds read low",0.662 (active)
same,normalized growth,"locus YAL021C, strain ccr4, active compounds read low",0.835 (active)
same,normalized growth,"locus YAL026C, strain drs2, active compounds read low",0.394 (active)
same,normalized growth,"locus YAL030W, strain snc1, active compounds read low",0.889 (active)
same,normalized growth,"locus YBL061C, strain skt5, active compounds read low",0.795 (active)
same,normalized growth,"locus YBR009C, strain hhf1, active compounds read low",0.853 (active)
same,normalized growth,"locus YBR021W, strain FUR4, active compounds read low",0.916
same,normalized growth,"locus YBR023C, strain chs3, active compounds read low",0.815 (active)
same,normalized growth,"locus YBR171W, strain sec66, active compounds read low",0.853 (active)
same,normalized growth,"locus YBR229C, strain ROT2, active compounds read low",1
same,normalized growth,"locus YBR231C, strain swc5, active compounds read low",0.77 (active)
same,normalized growth,"locus YBR279W, strain paf1, active compounds read low",0.762 (active)
same,normalized growth,"locus YCL011C, strain gbp2, active compounds read low",0.822 (active)
same,normalized growth,"locus YCL016C, strain dcc1, active compounds read low",0.886 (active)
same,normalized growth,"locus YCL029C, strain bik1, active compounds read low",0.89 (active)
same,normalized growth,"locus YCL061C, strain MRC1, active compounds read low",0.628 (active)
same,normalized growth,"locus YCL069W, strain vba3, active compounds read low",0.538 (active)
same,normalized growth,"locus YCR088W, strain abp1, active compounds read low",0.723 (active)
same,normalized growth,"locus YDL005C, strain med2, active compounds read low",0.961
same,normalized growth,"locus YDL035C, strain GPR1, active compounds read low",0.525 (active)
same,normalized growth,"locus YDL040C, strain nat1, active compounds read low",0.95
same,normalized growth,"locus YDL074C, strain BRE1, active compounds read low",0.365 (active)
same,normalized growth,"locus YDL101C, strain DUN1, active compounds read low",0.994
same,normalized growth,"locus YDL134C, strain PPH21, active compounds read low",0.956
same,normalized growth,"locus YDL185W, strain tfp1, active compounds read low",0.503 (active)
same,normalized growth,"locus YDL192W, strain arf1, active compounds read low",0.834 (active)
same,normalized growth,"locus YDR001C, strain nth1, active compounds read low",0.786 (active)
same,normalized growth,"locus YDR069C, strain doa4, active compounds read low",0.692 (active)
same,normalized growth,"locus YDR101C, strain arx1, active compounds read low",0.871 (active)
same,normalized growth,"locus YDR137W, strain rgp1, active compounds read low",0.81 (active)
same,normalized growth,"locus YDR150W, strain NUM1, active compounds read low",0.673 (active)
same,normalized growth,"locus YDR159W, strain sac3, active compounds read low",0.822 (active)
same,normalized growth,"locus YDR162C, strain NBP2, active compounds read low",0.338 (active)
same,normalized growth,"locus YDR195W, strain ref2",0.853 (active)
same,normalized growth,"locus YDR297W, strain sur2, active compounds read low",0.87 (active)
same,normalized growth,"locus YDR318W, strain mcm21, active compounds read low",0.955
same,normalized growth,"locus YDR334W, strain swr1, active compounds read low",0.259 (active)
same,normalized growth,"locus YDR335W, strain msn5, active compounds read low",0.599 (active)
same,normalized growth,"locus YDR388W, active compounds read low",0.98
same,normalized growth,"locus YDR392W, strain spt3, active compounds read low",0.16 (active)
same,normalized growth,"locus YDR502C, strain sam2, active compounds read low",0.886 (active)
same,normalized growth,"locus YEL003W, strain gim4, active compounds read low",0.851 (active)
same,normalized growth,"locus YEL037C, strain rad23, active compounds read low",0.467 (active)
same,normalized growth,"locus YEL061C, strain CIN8 (second series), active compounds read low",0.493 (active)
same,normalized growth,"locus YEL061C, strain CIN8, active compounds read low",0.665 (active)
same,normalized growth,"locus YER015W, strain faa2, active compounds read low",0.748 (active)
same,normalized growth,"locus YER016W, strain bim1, active compounds read low",0.944
same,normalized growth,"locus YER110C, active compounds read low",0.976
same,normalized growth,"locus YER111C, strain swi4, active compounds read low",0.265 (active)
same,normalized growth,"locus YER155C, strain BEM2 (second series), active compounds read low",0.615 (active)
same,normalized growth,"locus YER155C, strain BEM2, active compounds read low",0.925
same,normalized growth,"locus YER167W, strain BCK2, active compounds read low",0.952
same,normalized growth,"locus YFR010W, strain ubp6, active compounds read low",0.507 (active)
same,normalized growth,"locus YGL078C, strain dbp3, active compounds read low",0.822 (active)
same,normalized growth,"locus YGL086W, strain mad1, active compounds read low",0.798 (active)
same,normalized growth,"locus YGL167C, strain pmr1, active compounds read low",0.882 (active)
same,normalized growth,"locus YGL173C, strain kem1, active compounds read low",0.703 (active)
same,normalized growth,"locus YGL227W, strain vid30, active compounds read low",0.909 (active)
same,normalized growth,"locus YGL240W, strain doc1, active compounds read low",0.923
same,normalized growth,"locus YGL248W, strain PDE1, active compounds read low",0.92
same,normalized growth,"locus YGL253W, strain hxk2, active compounds read low",0.359 (active)
same,normalized growth,"locus YGR078C, strain PAC10, active compounds read low",0.684 (active)
same,normalized growth,"locus YGR135W, strain pre9, active compounds read low",0.888 (active)
same,normalized growth,"locus YGR252W, strain gcn5, active compounds read low",0.95
same,normalized growth,"locus YHR013C, strain ard1, active compounds read low",0.743 (active)
same,normalized growth,"locus YHR027C, strain rpn1, active compounds read low",0.605 (active)
same,normalized growth,"locus YHR030C, strain SLT2, active compounds read low",0.596 (active)
same,normalized growth,"locus YHR079C, strain IRE1 (second series), active compounds read low",0.991
same,normalized growth,"locus YHR094C, strain hxt1, active compounds read low",0.994
same,normalized growth,"locus YHR129C, strain ARP1, active compounds read low",0.67 (active)
same,normalized growth,"locus YHR142W, strain chs7, active compounds read low",0.274 (active)
same,normalized growth,"locus YHR200W, strain rpn10, active compounds read low",0.89 (active)
same,normalized growth,"locus YIL066C, strain RNR3, active compounds read low",0.856 (active)
same,normalized growth,"locus YIL073C, strain SPO22, active compounds read low",0.933
same,normalized growth,"locus YIL125W, strain kgd1, active compounds read low",0.623 (active)
same,normalized growth,"locus YIR030C, strain dcg1, active compounds read low",0.972
same,normalized growth,"locus YJL092W, strain hpr5, active compounds read low",0.684 (active)
same,normalized growth,"locus YJL095W, strain BCK1 (second series), active compounds read low",0.88 (active)
same,normalized growth,"locus YJL095W, strain BCK1, active compounds read low",0.68 (active)
same,normalized growth,"locus YJL115W, strain asf1, active compounds read low",0.72 (active)
same,normalized growth,"locus YJL129C, strain trk1, active compounds read low",0.999
same,normalized growth,"locus YJL134W, strain LCB3, active compounds read low",0.984
same,normalized growth,"locus YJL154C, strain vps35, active compounds read low",0.521 (active)
same,normalized growth,"locus YJL164C, strain tpk1, active compounds read low",0.83 (active)
same,normalized growth,"locus YJL166W, strain qcr8, active compounds read low",0.792 (active)
